Assay outcomes deposited in PubChem BioAssay by National Center for Advancing Translational Sciences (NCATS).
The list is not random: actives were taken first. Their share in the collection is about 18%.
HepG2 tox – counter-screen for TGF-b inhibitors: cytotoxicity in HepG2 cells; HepG2 CAGA-GFP viability, ATP luminescence, 18 h; Potency, µM (series often up to 46.1 µM), for the others: at the highest dose activity change, negative = cytotoxicity, most hits filed as cytotoxic; 0.76% of 410,000 active; AID 588856; note: potency is the fitted concentration of half-maximal effect
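CellTiter-Glo luminescence gave cytotoxicity after 18 hours at 37 degrees C. The cells were HepG2 CAGA-GFP in 1% FBS DMEM, stimulated with 500 pg/mL TGF-beta after compound addition. %Activity was normalised to no-cell wells (complete cell-killing) and DMSO (no toxicity), and curves were fitted and classified.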
DT40 TDP1 no CPT – qHTS for Inhibitors of human tyrosyl-DNA phosphodiesterase 1 (TDP1): qHTS in cells in absence of CPT; DT40 Tdp1-/- hTDP1 cells, no CPT, ATP luminescence, 48 h; Potency, µM (titrated, usually from 46.2 µM), without a hit: top-dose activity change, negative = growth inhibition, hits mostly inhibitors; 15% of 420,000 active; note: potency is the fitted concentration of half-maximal effect; % is set by controls: 0 for no effect and ±100 for the full control effect; nearly all actives have a fitted effect of over 55% in size
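Growth kinetics read by CellTiter-Glo luminescence after ≥48 hr at 37 °C. Cells: DT40 Tdp1-/- stably carrying human TDP1, 400 per well, compound exposure in the absence of CPT (DMSO vehicle).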
IL-1B inflam inh – inflammasome signaling inhibition, IL-1 beta readout. 4.7% of 360,000 active. THP-1 LPS/ATP IL-1B secretion, AlphaLISA, 16 h; hits give low values. AID 743279. activity change, % at 57.5 µM; in the data active = activity change below about -50%; inconclusive = mostly about -30% to -49%; note: % is set by controls: 0 for no effect and ±100 for the full control effect
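THP-1 cells pretreated 1 hr with compounds (up to 57.5 uM final), then stimulated with LPS (250 ng/mL final) plus ATP (1.25 mM final); secreted IL-1B measured by AlphaLISA after 16 hr, decreased signal indicating inhibition.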
TDP1 inh – inhibitors of human tyrosyl-DNA phosphodiesterase TDP1; Potency, µM (titrated, usually from 130 µM), without a hit: at the highest dose activity change, negative = inhibition, hits mostly inhibitors; AID 485290; recombinant TDP1, AlphaScreen DNA substrate cleavage; Q9NUW8; 0.28% of 350,000 active; note: potency is the fitted concentration of half-maximal effect; % is set by controls: 0 for no effect and ±100 for the full control effect; nearly all actives have a fitted effect of over 40% in size
Target sequence (Q9NUW8 whole entry, looked up): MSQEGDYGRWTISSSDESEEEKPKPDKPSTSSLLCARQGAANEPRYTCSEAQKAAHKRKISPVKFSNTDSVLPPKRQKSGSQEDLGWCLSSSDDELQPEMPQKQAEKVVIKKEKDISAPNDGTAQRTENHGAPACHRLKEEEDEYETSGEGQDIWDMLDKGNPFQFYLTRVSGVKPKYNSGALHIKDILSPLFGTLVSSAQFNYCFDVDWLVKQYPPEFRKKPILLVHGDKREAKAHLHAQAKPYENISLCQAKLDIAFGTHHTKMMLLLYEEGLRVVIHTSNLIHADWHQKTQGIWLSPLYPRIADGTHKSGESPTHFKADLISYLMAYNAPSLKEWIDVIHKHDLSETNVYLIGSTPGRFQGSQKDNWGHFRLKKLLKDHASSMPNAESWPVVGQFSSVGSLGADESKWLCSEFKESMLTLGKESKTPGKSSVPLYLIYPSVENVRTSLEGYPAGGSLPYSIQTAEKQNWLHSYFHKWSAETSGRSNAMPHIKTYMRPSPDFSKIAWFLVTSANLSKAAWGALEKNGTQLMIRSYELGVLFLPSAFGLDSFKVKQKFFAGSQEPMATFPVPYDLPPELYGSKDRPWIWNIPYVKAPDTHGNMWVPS
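Steps: enzyme plus compound, 15 min RT; add biotin/phosphotyrosine-FITC oligonucleotide (15 nM final), react 5 min; add donor/acceptor beads (10 ug/ml final), 10 min; read AlphaScreen. Tdp1 at 1 nM final.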
TGFb inhibitor – inhibitors of TGF-b signaling; AID 588855; HepG2 CAGA-GFP TGF-b/SMAD3 reporter, GFP fluorescence, 18 h; TGF-beta stimulated, 500 pg/mL final; 1.2% of 410,000 active; Potency, µM (doses to about 46.1 µM), for inactives: top-dose activity, negative = inhibition, actives largely listed as inhibitors; note: potency is the fitted concentration of half-maximal effect; % is set by controls: 0 for no effect and ±100 for the full control effect; nearly all actives have a fitted effect of over 65% in size
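HEPG2 CAGA-GFP reporter cells (1000/well, DMEM with 1% FBS) received compounds, then recombinant TGF-beta at 500 pg/mL final for 18 hours at 37 degrees C. Per-cell GFP summed per well was normalised to unstimulated and stimulated DMSO controls before curve fitting.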
TDP1 cell CPT – growth inhibition of DT40 Tdp1-/-;hTDP1 cells with camptothecin (screen for TDP1 inhibitors); Potency, µM (series often up to 46.2 µM), for the others: top-dose activity change, negative = growth inhibition, most hits filed as inhibitors; chicken DT40 Tdp1-/-;hTDP1 cells + 20 nM CPT, ATP luminescence, 48 h; 12% of 420,000 active; note: potency is the fitted concentration of half-maximal effect; % is set by controls: 0 for no effect and ±100 for the full control effect; nearly all actives have a fitted effect of over 55% in size
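Chicken DT40 Tdp1-/- cells complemented with human TDP1, 400 cells/well, exposed to compounds plus 20 nM camptothecin for at least 48 h at 37 C; viability read as ATP content by CellTiter-Glo luminescence.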
Starred values were filed as active, the others as inactive; ? = inconclusive; . = no result shown. Unless noted, calls come from the whole dose curve; as a rule, active = well fitted curve in the direction sought with a large enough effect; inconclusive = small, poorly fitted or top-dose-only effect, or another doubt; inactive = no such curve, though single readings can be large; an effect the other way counts as inactive or inconclusive.

SMILES	HepG2 tox	DT40 TDP1 no CPT	IL-1B inflam inh	TDP1 inh	TGFb inhibitor	TDP1 cell CPT
COc1cc(CNC(C)C)c(Br)cc1OC1CCCC1	-29%	-22%	-3	6%	-5%	4%
CC1(C(=O)NS(=O)(=O)C2CC2)CCCN(C(=O)COCc2ccccc2)C1 (stereo unspecified)	6%	2.3µM*	-15	.	30%	6.5µM*
Cc1ccc(C2c3[nH]c4ccccc4c3CCN2C(=O)CSCc2ccc(F)cc2)cc1 (stereo unspecified)	-33%	23µM*	.	8%	-12%	?
CCc1cccc(CC)c1NC(=O)c1c(C)oc2ccc(O)c(CN3CCOCC3)c12	-10%	?	.	1%	6%	?
O=C(O)CNC(=O)C12CC3CC(CC(Cl)(C3)C1)C2	12%	7%	-29	4%	12%	4%
CCOC(=O)c1ccc(S(=O)(=O)N2CCN(Cc3cc4c(cc3O)OCO4)CC2)cc1	-27%	-4%	-1	2%	-16%	?
CCOc1ccc(CCNC(=O)COC(=O)c2[nH]c(C)c(C(C)=O)c2C)cc1OCC	-19%	21µM*	-7	.	-17%	?
COc1cccc([C@@H]2Oc3ccc(OC)cc3C[C@H]2OC(=O)NCc2ccco2)c1	.	.	.	3%	.	.
Cc1ccc(C)c(CN2C(=O)c3ccccc3S(=O)c3ccc(C(=O)N4CCN(c5ccccc5F)CC4)cc32)c1 (stereo unspecified)	-9%	1.8µM*	.	8%	34%	5.8µM*
CCOc1ccc(N(CC(=O)Nc2ccc(F)c(F)c2)S(=O)(=O)c2c(C)noc2C)cc1	-26%	?	-15	0%	1%	?
COc1ccc(/C=C/C(=O)N(c2ccccn2)C2CCCCC2)cc1OC	-1%	?	-23	0%	0%	23µM*
COc1ccc(OC)c(Nc2nc3ccc(C)cc3n3cnnc23)c1	5%	?	16	.	-2%	16µM*
Cc1cc(CN2CCN(c3ccc(F)cc3)CC2)cs1	-15%	?	.	-3%	-25%	?
COc1ccccc1CNC(=O)Cc1c(C)c2cc3c(C)coc3c(C)c2oc1=O	2%	12µM*	.	2%	0%	16µM*
O=C(NNC(=O)C1CC1)c1cc(Br)c(Br)s1	4%	14%	-8	2%	-15%	-26%
CC1(Oc2cccc(C#N)c2)CCN(Cc2ccccc2OC(F)F)C1 (stereo unspecified)	-2%	?	-19	.	16%	?
O=C(c1ccccc1)N1CCN(CC#Cc2ccccc2)CC1	-2%	-17%	-12	0%	3%	7%
COc1cc(OC)cc(C(=O)NC(C)CNc2ccc(Cl)cc2[N+](=O)[O-])c1 (stereo unspecified)	-13%	8.2µM*	-6	.	6%	?
O=C(CN1CCc2cc3c(cc2C1)OCCCO3)Nc1cccc(Br)c1	-17%	?	-5	4%	-23%	?
O=c1c2ccccc2sn1-c1ccccc1	-60%	2.9µM*	-101*	12%	16µM*	2.6µM*
Cc1noc(/C=C/c2nn(C)cc2Cl)c1[N+](=O)[O-]	-64%	12µM*	-78*	5%	?	21µM*
C[n+]1cn(Cc2ccc(C#N)cc2)c2ccccc21	0%	-14%	12	.	34%	-3%
O=C(c1cccc2ccccc12)N1CCN(c2ccc([N+](=O)[O-])c(N3CCOCC3)c2)CC1	-4%	21µM*	-1	7%	9%	9.2µM*
COc1cc(/C(C)=N/NC(=S)NC(C)C)cc(OC)c1OC	-37%	1.2µM*	?	-1%	10µM*	1.3µM*
